Experimental data from PubChem BioAssay AID687026 (Broad Institute, 2013).
Entries with a potency or affinity are not part of this list. The source made the active and inactive calls. The rule behind the calls is not given here.

Assay: viability loss in CEM21 cells – cell-based, plate reader, dry powder, cytotoxicity control, dose response (AID 687026)
Details: series mostly up to 35 µM; activity change, negative = cytotoxicity: at the top concentration

| Structure (SMILES) | activity change, negative = cytotoxicity | outcome |
| --- | --- | --- |
| O=S(=O)(NCc1ccncc1)c1ccc2c(c1)OCCO2 | -5.34% (inactive) | – |
| Cc1noc(C)c1S(=O)(=O)Nc1cccc2c1O[C@H](CN(C)Cc1ccc(C(F)(F)F)cc1)[C@H](C)CN([C@H](C)CO)C2=O | -7.43% (inactive) | – |
| Cn1c(C(=O)N2CCN(c3nc4ccccc4s3)CC2)cc2sccc21 | -4.66% (inactive) | – |
| Cc1noc(C)c1S(=O)(=O)Nc1cccc2c1O[C@@H](CN(C)Cc1ccc(C(F)(F)F)cc1)[C@@H](C)CN([C@@H](C)CO)C2=O | -1.12% (inactive) | – |
| Cc1noc(C)c1S(=O)(=O)Nc1cccc2c1O[C@@H](CN(C)Cc1ccc(C(F)(F)F)cc1)[C@H](C)CN([C@@H](C)CO)C2=O | -0.13% (inactive) | – |
| COc1ccc(S(=O)(=O)NCc2ccncc2)cc1OC | -6.11% (inactive) | – |
| CC1(C)CC(NC(=O)C(=O)Nc2ccc(Cl)cc2)CC(C)(C)N1 | – | inactive |
| CCOc1ccc(C)cc1S(=O)(=O)NCc1ccncc1 | -8.49% (inactive) | – |
| CCCn1nc(C(=O)Nc2ccc3nc(N4CCOCC4)sc3c2)ccc1=O | -11% (inactive) | – |
| CO[C@@H]1CN(C)C(=O)c2ccc(NC(=O)Nc3cccc(F)c3)cc2OC[C@@H](C)N(C(=O)Nc2cccc(F)c2)C[C@H]1C | -9.29% (inactive) | – |
| Cc1noc(C)c1S(=O)(=O)Nc1cccc2c1O[C@H](CN(C)Cc1ccc(C(F)(F)F)cc1)[C@@H](C)CN([C@H](C)CO)C2=O | 4.39% (inactive) | – |
| CCOc1ccc(S(=O)(=O)NCc2ccccc2)cc1 | -11.5% (inactive) | – |
| CC(=O)Nc1ccc(NC(=O)CN(c2ccc(C34CC5CC(CC(C5)C3)C4)cc2)S(C)(=O)=O)cc1 | -30.8% (inactive) | – |
| C[C@H]1CCCCO[C@@H](CN(C)Cc2ccncc2)[C@@H](C)CN([C@@H](C)CO)C(=O)c2cc(NC(=O)Nc3ccccc3)ccc2O1 | -4.58% (inactive) | – |
